Compound activity deposited in PubChem BioAssay by National Center for Advancing Translational Sciences (NCATS).
This is a sample that favours compounds with a hit; in the whole collection about 5.9% have one here.
ATXN2 expr inh: ATXN2 expression inhibition; HEK-293 ATXN2-luciferase reporter, luminescence, 24 h; Potency, µM (top dose mostly 57 µM), inactives show at the highest dose activity change, negative = inhibition, hits mostly inhibitors; 0.72% of 360,000 active; AID 1745845; also: % is scaled to controls: 0 for no effect and ±100 for the full control effect; nearly all actives have a fitted effect of over 55% in size
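qHTS (up to 57 uM final) was run with 24 h compound exposure of reporter cells at 37 °C. Each well was multiplexed: SteadyGlo luminescence measured ATXN2-luciferase expression after a fluorogenic Gly-Phe-AFC viability readout (25 uM final).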
S2 tox: reduces viability in counter-screen for ATXN expression inhibitors | S2 cells (HEK-293 line with an ATXN2-luciferase reporter) viability, CellTiter-Fluor protease fluorescence, 24 h | Potency, µM (highest dose often 56.7 µM), usual class: cytotoxic | 0.49% of 400,000 active | AID 651635; also: nearly all actives have a fitted effect of over 40% in size
HepG2 tox: counter-screen for TGF-b inhibitors: cytotoxicity in HepG2 cells; HepG2 CAGA-GFP viability, ATP luminescence, 18 h; Potency, µM (top dose mostly 46.1 µM), inactives show at the top dose activity change, negative = cytotoxicity, hits mostly cytotoxic; 0.76% of 410,000 active; AID 588856
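CellTiter-Glo luminescence gave cytotoxicity after 18 hours at 37 degrees C. The cells were HepG2 CAGA-GFP in 1% FBS DMEM, stimulated with 500 pg/mL TGF-beta after compound addition. %Activity was normalised to no-cell wells (complete cell-killing) and DMSO (no toxicity), and curves were fitted and classified.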
KB-V1 MDR tox: KB-V1 MDR subline cytotoxicity; Potency, µM (doses to about 46.1 µM), most hits filed as cytotoxic; KB-V1 MDR cells viability, CellTiter-Glo, 72 h; AID 1347076; 3.4% of 400,000 active; also: % is scaled to controls: 0 for no effect and ±100 for the full control effect; nearly all actives have a fitted effect of over 60% in size
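KB-V1, DMEM (no phenol red) + 10% FBS; cpd pin-transferred, titration series; 72 h, 37 degrees C; CellTiter-Glo, luminescence. Data normalized, curve-fit.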
KB-3-1 cytotox: kills parental KB-3-1 adenocarcinoma cells; KB-3-1 viability, CellTiter-Glo ATP luminescence, 72 h; Potency, µM (highest dose often 46.1 µM), most hits filed as cytotoxic; 1.4% of 400,000 active; AID 1347075; also: % is scaled to controls: 0 for no effect and ±100 for the full control effect; nearly all actives have a fitted effect of over 60% in size
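Cytotoxicity measured as CellTiter-Glo luminescence after 72 h at 37 C. Compound titrations were pinned onto drug-naive KB-3-1 parental adenocarcinoma cells grown in DMEM with 10% FBS, and normalized data fitted to concentration-response curves.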
TGFb SMAD3 inh: inhibitors of TGF-b signaling. HepG2 CAGA-GFP TGF-b/SMAD3 reporter, GFP fluorescence, 18 h; TGF-beta stimulated, 500 pg/mL final. Potency, µM (doses to about 46.1 µM), without a hit: at the highest dose activity, negative = inhibition, most hits filed as inhibitors. AID 588855. 1.2% of 410,000 active; also: % is scaled to controls: 0 for no effect and ±100 for the full control effect; nearly all actives have a fitted effect of over 65% in size
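Using HEPG2 CAGA-GFP reporter cells at 1000 cells/well, we pinned test compounds, stimulated with recombinant TGF-beta (500 pg/mL final) and measured total well GFP after 18 h.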
Active calls of the source: *; i = inactive; u = inconclusive; x = not tested or not shown; ! = not active in a repeat. Calls follow the shape of the dose curve; as a rule, active = well fitted curve in the direction sought with a large enough effect; inconclusive = small, poorly fitted or top-dose-only effect, or another doubt; inactive = no such curve, though single readings can be large; an effect the other way counts as inactive or inconclusive. Potency is read from the fitted curve at half-maximal effect.

SMILES	ATXN2 expr inh	S2 tox	HepG2 tox	KB-V1 MDR tox	KB-3-1 cytotox	TGFb SMAD3 inh
Cc1cccc2sc(N(CCCN(C)C)C(=O)c3ccc(Cl)s3)nc12	22µM*!	u	-17%	i	i	u
CCCCc1nn2c(=O)cc(COC(=O)c3cccc(OC)c3)nc2s1	10%	i	-10%	u	i	-9%
CCCc1nc(-c2ccc(-c3ccc(F)cc3)cc2)no1	40%	i	-30%	21µM*	i	-11%
CC(Sc1nnnn1C1CC1)C(=O)N1c2ccccc2NC(=O)C1(C)C (centres undefined)	-6%	i	8%	21µM*	i	0%
COC(=O)[C@@]12C[C@@H](CC(=O)NCC3CCCCC3)C(=O)N(Cc3ccc4c(c3)OCO4)C1=CCC(C)(C)C2	x	x	x	21µM*	u	x
COc1cc(NC(=O)CCNS(=O)(=O)c2cc(Br)cnc2N)cc(OC)c1	11%	i	-8%	i	i	-4%
CCN(c1ccccc1)S(=O)(=O)c1ccc(Cl)c(NC(=O)CNC(C)c2ccccc2)c1 (centres undefined)	-3%	i	3%	16µM*	u	-17%
NC(=O)NN=C1c2cc(S(=O)(=O)N3CCOCC3)ccc2-c2ccc(S(=O)(=O)N3CCOCC3)cc21	x	x	-10%	i	i	-8%
COc1cc(OC)cc(C(=O)NCC2Cc3cccc(-c4nc(C)cnc4C)c3O2)c1 (centres undefined)	x	i	x	x	x	x
Cc1noc(C)c1CSCC(=O)Nc1nc(-c2ccc(F)c(F)c2)cs1	22µM*	u	-20%	u	i	u
CCC(Sc1nc2ccccc2c2nc(-c3ccccc3)nn12)C(=O)Nc1cccc(OC)c1 (centres undefined)	9%	u	-1%	u	i	-10%
N#Cc1ccc(Nc2nc(-c3ccccc3)c(C(=O)c3ccccc3)s2)cc1	u	u	11µM*	u	u	u
Cc1ccc(OCc2nc3ccccc3n2CC(C)C)cc1	-12%	u	2%	i	i	-16%
COc1cc(/C=N/Nc2nc(Nc3ccc(C)cc3)nc(-n3nc(C)cc3C)n2)cc(OC)c1OC	-17%	i	-55%	u	i	u
CNc1nc(N/N=C/c2cc3c(cc2[N+](=O)[O-])OCO3)nc(Nc2ccccc2)n1	x	28µM*	16µM*	16µM*	i	u
COc1ccccc1-c1nn(CCC(=O)Nc2ccc(C)cc2)c2nc(C)cc(C)c12	-3%	i	-2%	u	i	-14%
O=C(CNC(=O)c1ccccc1)N/N=C/c1ccc([N+](=O)[O-])s1	u	u	14µM*	u	u	11µM*
CCOc1ccccc1CNC(=O)Cn1nc(C)c2nn(-c3ccc(Cl)cc3)c(C)c2c1=O	x	x	-4%	x	x	-20%
O=C(Nc1nnc(S(=O)(=O)N2CCc3ccccc32)s1)c1cccc(Cl)c1	u	i	-46%	u	i	7.9µM*
Cn1cc(S(=O)(=O)c2ccccc2)c(=O)c2cc(F)c(N3CCCCC3)cc21	-3%	i	-2%	i	i	4%
Cc1ccc(C(=O)NCc2ccc3c(c2)OCO3)c(Cl)c1	x	i	-20%	i	i	0%
CC(C)N(CC(=O)Nc1ccc(Cl)cc1C(F)(F)F)C(=O)CCl	19µM*	u	-41%	u	i	u
COc1ccc(-c2c[n+]3c(n2-c2ccccc2)SCC3)cc1	-35%	i	-17%	i	4.1µM*	u
COC(=O)C[C@@H]1C=C[C@H](NC(=O)Nc2ccc(F)cc2)[C@@H](CO)O1	x	x	x	i	i	x
Cc1cccc(C)c1OCC(=O)Nc1nnc(C2CCCO2)s1 (centres undefined)	1%	i	-1%	18µM*	i	-2%
SMILES	ATXN2 expr inh	S2 tox	HepG2 tox	KB-V1 MDR tox	KB-3-1 cytotox	TGFb SMAD3 inh
CCOC(=O)N(C)c1c(CC)nc2c(OCc3ccccc3C)cccn12	u	i	-7%	16µM*	u	2%
CCCSS/C(CCO)=C(\C)N(C=O)Cc1cnc(C)nc1N	u	i	x	x	x	x
COc1ccc(C[C@H]2CN3C(=NC[C@@H]3Cc3ccccc3)N2CCNC(=O)CCC2CCCCC2)cc1	u	22µM*	-117%	16µM*	u	u
CCC1CN(C(=O)Nc2ccc(Br)cc2F)c2ccccc2S1 (centres undefined)	x	x	-6%	i	i	0%
CCOc1ccccc1NC(=O)c1cc(C(=O)c2cc(OC)ccc2O)coc1=N	3%	i	-2%	12µM*	i	10%
COc1ccc(-c2ccc3c(c2)c(-c2cccs2)c(-c2cc(OC)cc(OC)c2)n3C)cc1	-2%	i	-13%	i	i	-3%
O=S(=O)(c1ccc(Oc2ccc(F)c(Cl)c2)nc1)N1CCOCC1	4%	i	-1%	23µM*	i	0%
COC(=O)c1sc2ccccc2c1-n1cccc1C(=O)C(=O)Nc1ccc(Cl)cc1	-9%	i	-3%	12µM*	u	5%
COc1ccc(-n2c(CCc3ccccc3)nnc2SCC(=O)c2ccccc2)cc1	-14%	i	3%	9.2µM*	u	-8%
Cc1cc(C(=O)Nc2ccccc2-c2nc(CNC(=O)c3cscn3)c(C)o2)c(C)o1	x	i	x	x	x	x
Cc1ccc(NC(=O)C2CCCN2C(=O)Oc2ccccc2)cc1C (centres undefined)	-4%	i	-3%	15µM*	i	-5%
COc1ccc(CNC(=O)c2ccc(S(=O)(=O)N3CC(C)CC(C)C3)cc2)cc1OC (centres undefined)	-24%	i	-4%	7.3µM*	i	-19%
COc1cc(-c2nccc3cc4c(cc23)OCO4)cc(OC)c1OC	-23%	u	-7%	5.2µM*	4.1µM*	8%
COc1ccc(NC(=O)C2Cc3c(-c4ccccc4)ccnc3O2)cc1OC (centres undefined)	u	i	-10%	u	16µM*	-6%
O=C1[C@@H]2Cc3ccccc3CN2C(=O)N1c1cccc(F)c1	20%	i	-9%	i	i	9%
COc1ccc(CCC(=O)NCc2nc3cccnc3n2Cc2ccc(F)cc2)cc1	x	x	-29%	x	x	u
CN(CC(=O)Nc1ccc(S(=O)(=O)N2CCCC2)cc1)Cc1ccc(Cl)cc1	-12%	i	-35%	u	i	u
COc1cccc(C2CCCN2Cc2nc(CCC(C)C)no2)c1 (centres undefined)	x	i	3%	i	i	-14%
CC(C)C1Nc2c(O)cc(Cl)c([N+](=O)[O-])c2C2C=CCC21 (centres undefined)	u	u	-36%	i	u	13µM*
O=C(NCCc1csc2nc(-c3ccc(F)cc3)nn12)c1cccc(C(F)(F)F)c1	-39%	u	-25%	i	i	-20%
